Mtb UGM inh – Mtb UDP-galactopyranose mutase inhibition. purified UGM, fluorescence polarization probe displacement. P9WIQ1. 320,000 tested, 0.06% active. inhibition, % at 10 µM; in the data active = inhibition above about 10%, passing the limit was not always enough
Mtb FBA inh – Mtb fructose-bisphosphate aldolase inhibition; purified M. tuberculosis FBA, fluorescence read-out; inhibition, % at 1 µM; 360,000 tested, 2.3% active;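 note: 0% = vehicle and 100% = reference inhibitor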
RecA splice inh – Mtb RecA intein splicing inhibition | cell-free RecA intein splicing, fluorescence | 290,000 tested, 0.75% active | P9WHJ3 | inhibition, % (concentration not given with the values) | AID 2221; in the data active = inhibition above about 30%;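 note: 0% = vehicle wells and 100% = reference inhibitor control wells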
Mtb betalactam – beta-lactam sensitization of Mtb H37Rv; inhibition, % at 25 µM; M. tuberculosis H37Rv growth with meropenem, percent inhibition; 330,000 tested, 0.27% active; call rule not given here;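 note: growth measured after seven days incubation then overnight dye step; 0% = bacteria only wells and 100% = bacteria with antibiotic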
GDH-TPI counter-1 – counter-screen for M. tuberculosis FBA inhibitors: GDH-TPI coupled enzymes; GDH-TPI coupled enzyme counterscreen, NADH absorbance; inhibition, % at 4.8 µM; 360,000 tested, 1.2% active; AID 588335; in the data active = inhibition above about 30%;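 note: 0% = DMSO wells and 100% = wells lacking the enzyme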
Rv3671c inh – inhibits the M. tuberculosis serine protease Rv3671c; 320,000 tested, 0.048% active; AID 2606; inhibition, % at 5.96 µM; in the data active = inhibition above about 38%;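 note: extracellular domain of Rv3671c used as enzyme; 0% = enzyme with DMSO and 100% = no enzyme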
Target sequence (P9WHR9 whole entry, looked up, the tested form may be a part): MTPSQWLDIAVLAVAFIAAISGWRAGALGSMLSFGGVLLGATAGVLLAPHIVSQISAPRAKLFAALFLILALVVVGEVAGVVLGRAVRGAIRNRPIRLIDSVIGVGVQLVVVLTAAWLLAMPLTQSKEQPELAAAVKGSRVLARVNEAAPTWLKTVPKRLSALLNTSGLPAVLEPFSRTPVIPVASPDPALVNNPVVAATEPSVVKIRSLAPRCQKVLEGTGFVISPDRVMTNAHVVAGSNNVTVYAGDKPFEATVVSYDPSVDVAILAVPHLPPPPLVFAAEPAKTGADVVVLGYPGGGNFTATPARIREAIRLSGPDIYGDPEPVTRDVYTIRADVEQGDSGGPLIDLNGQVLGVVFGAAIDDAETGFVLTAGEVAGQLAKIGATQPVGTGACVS
Mtb FBA confirm – confirmation of M. tuberculosis fructose-bisphosphate aldolase inhibitors | shares compounds with Mtb FBA inh | purified M. tuberculosis FBA, fluorescence read-out | 5,600 tested, 78% active | inhibition, % at 1 µM;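 note: 0% = vehicle wells and 100% = reference inhibitor wells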
GDH-TPI counter-2 – GDH-TPI inhibition counter-screen for FBA inhibitors. AID 652141. shares compounds with Mtb FBA inh. 5,600 tested, 81% active. inhibition, % at 1 µM. GDH-TPI coupled enzyme counterscreen, fluorescence; in the data active = inhibition above about 10%
GDH-TPI dose – GDH-TPI dose response counter-screen for Mtb FBA | shares compounds with Mtb FBA inh | GDH-TPI coupled enzyme assay, fluorescence, artifact counterscreen | IC50, µM | 170 tested, 79% active; call rule not given here
* hit, by the source's call. Most compounds without a hit are left out; they make up all but 4% or so of the library. Cut-off read from the data, not from the text of the source, unless noted: active = inhibition above about 27%; inactive = the rest.

Screening O=C(/C=C/c1ccc2c(c1)OCO2)c1ccccn1 returned Mtb UGM inh -3.7, Mtb FBA inh 4.0, RecA splice inh 5.3, Mtb betalactam -7.9, GDH-TPI counter-1 7.7 and Rv3671c inh -11.5.
C[C@@H]1COC(=O)[C@H](Cc2ccc(F)cc2)CC/C=C\C[C@@H](CC(=O)NCCO)C(=O)N1 was read as Mtb UGM inh -0.1, Mtb FBA inh 1.4, Mtb betalactam 0.2, GDH-TPI counter-1 -6.7 and Rv3671c inh 1.6.
For O=C(/C=C/c1ccccc1)NC(=O)c1ccccc1O the results were Mtb UGM inh -1.3, Mtb FBA inh 1.4, RecA splice inh 1.9, Mtb betalactam 0.8, GDH-TPI counter-1 3.9 and Rv3671c inh -1.7.
`N=c1c(C(=O)NC2CCCCC2)cc2c(=O)n3ccccc3nc2n1Cc1ccco1` gave Mtb UGM inh 1.7, Mtb FBA inh 36.0*, RecA splice inh -46.6, Mtb betalactam 2.8, GDH-TPI counter-1 4.5, Rv3671c inh -4.4, Mtb FBA confirm 12.3, GDH-TPI counter-2 -1.4 and GDH-TPI dose >10.
N#Cc1cccc(C#N)c1NCC1CCCO1 (stereo unspecified) was read as Mtb UGM inh 0.8, Mtb FBA inh 96.7*, RecA splice inh 2.4, Mtb betalactam 3.6, GDH-TPI counter-1 12.7, Rv3671c inh 5.5, Mtb FBA confirm 184.5* and GDH-TPI counter-2 121.7*.
`CC(C)CNC(=S)N(CCN(C)C)Cc1cc2cc3c(cc2[nH]c1=O)OCCO3` gave Mtb UGM inh 1.1, Mtb FBA inh 27.4*, RecA splice inh -3.1, Mtb betalactam 2.0, GDH-TPI counter-1 15.4, Rv3671c inh -6.1, Mtb FBA confirm 44.7* and GDH-TPI counter-2 38.6*.
Cc1ccccc1N(CC(=O)NC1CCCC1)C(=O)C1(C)CC(=O)N=C2C=CC=CN21 (stereo unspecified) was read as Mtb UGM inh -1.9, Mtb FBA inh 73.9*, RecA splice inh 1.9, Mtb betalactam -7.7, GDH-TPI counter-1 12.4, Rv3671c inh -2.9, Mtb FBA confirm 104.2* and GDH-TPI counter-2 94.1*.
Clc1cccc(N/N=C/c2ccc(N3CCOCC3)cc2)c1 was read as Mtb UGM inh 4.7, Mtb FBA inh 2.1, RecA splice inh 0.0, Mtb betalactam 98.6, GDH-TPI counter-1 9.4 and Rv3671c inh 3.1.
For CCC1CCCCN1Cc1c(O)ccc2c(=O)c(-c3ccccc3)coc12 (stereo unspecified) the results were Mtb UGM inh 0.6, Mtb FBA inh 54.5*, RecA splice inh 0.3, Mtb betalactam -0.3, GDH-TPI counter-1 21.4, Rv3671c inh -11.8, Mtb FBA confirm 41.4* and GDH-TPI counter-2 32.5*.
O=C(Nc1ccc2nc(C(F)(F)F)[nH]c2c1)[C@@H]1O[C@H](CO)[C@@H](O)[C@H]1O was read as Mtb FBA inh 0.1 and GDH-TPI counter-1 -10.7.
Cc1cccc(S(=O)(=O)NC(=O)C2(C)CCN2C(=O)Cc2ccc(Cl)cc2Cl)c1 (stereo unspecified) was read as Mtb FBA inh -1.9 and GDH-TPI counter-1 0.9.
Screening OCCNc1nc(N2CCN(c3ccccc3)CC2)nc2ccccc12 returned Mtb UGM inh 0.3, Mtb FBA inh 107.1*, RecA splice inh -1.3, Mtb betalactam 0.2, GDH-TPI counter-1 12.8, Rv3671c inh -2.0, Mtb FBA confirm active and GDH-TPI counter-2 177.2*.
CCn1cc(C(=O)N[C@@H](CCSC)C(=O)NCCCN2CCOCC2)c(=O)c2cc3c(cc21)OCO3 was read as Mtb UGM inh 1.1, Mtb FBA inh 11.5, RecA splice inh 0.2, Mtb betalactam -6.6, GDH-TPI counter-1 14.4 and Rv3671c inh -4.0.
Screening C=CCNC(=O)c1cc2c(=O)n3cccc(C)c3nc2s1 returned Mtb UGM inh -0.7, Mtb FBA inh 93.1*, RecA splice inh -36.2, Mtb betalactam 5.5, GDH-TPI counter-1 17.8, Rv3671c inh -6.8, Mtb FBA confirm 164.8* and GDH-TPI counter-2 133.2*.
For COc1ccc(C2Nc3ccccc3C(=O)N2c2ccccc2)cc1CN1CCOCC1 (stereo unspecified) the results were Mtb UGM inh -1.8, Mtb FBA inh 44.8*, RecA splice inh -5.0, Mtb betalactam -4.8, GDH-TPI counter-1 8.6, Rv3671c inh -1.6, Mtb FBA confirm -0.4 and GDH-TPI counter-2 -5.3.
For COC(=O)C1=C(O)/C(=C\c2ccc(OCC(=O)Nc3ccccc3)cc2)N=C1C the results were Mtb UGM inh -1.9, Mtb FBA inh -0.9, RecA splice inh -2.2, Mtb betalactam inconclusive, GDH-TPI counter-1 2.5 and Rv3671c inh -4.0.
COc1ccc(C2C(C#N)=C(C)NC3=C2C(=O)CC(C)(C)C3)c(OC)c1 (stereo unspecified) was read as Mtb UGM inh 1.1, Mtb FBA inh 14.7, RecA splice inh -53.9, Mtb betalactam -3.3, GDH-TPI counter-1 13.3 and Rv3671c inh 4.8.
C[C@H]1COC[C@@H](C/C=C/c2ccccc2)N1c1ccccc1 was read as Mtb FBA inh 0.4 and GDH-TPI counter-1 2.8.
Screening Cc1cccn2c(=O)c3cc(C(=O)NCCCOC(C)C)sc3nc12 returned Mtb UGM inh -0.4, Mtb FBA inh 102.7*, RecA splice inh -16.5, Mtb betalactam -2.0, GDH-TPI counter-1 23.0, Rv3671c inh 1.4, Mtb FBA confirm 4.5 and GDH-TPI counter-2 1.5.
For COCCn1c(SCC(=O)Nc2ccc(Cl)cn2)nnc1-c1ccncc1 the results were Mtb UGM inh 0.7, Mtb FBA inh -0.1, RecA splice inh -7.3, Mtb betalactam 2.3, GDH-TPI counter-1 10.6 and Rv3671c inh 0.5.
For COc1ccc(NC(=O)c2cnc(SC)nc2C)c(OC)c1 the results were Mtb UGM inh 0.9, Mtb FBA inh -0.6, RecA splice inh 1.3, Mtb betalactam 64.0, GDH-TPI counter-1 -3.8 and Rv3671c inh 1.4.
Screening CCNC(=S)Nc1cccc(NC(=O)c2ccccc2O)c1 returned Mtb UGM inh 0.5, Mtb FBA inh 36.5*, RecA splice inh 0.6, Mtb betalactam -5.6, GDH-TPI counter-1 5.2, Rv3671c inh 0.6, Mtb FBA confirm 2.7 and GDH-TPI counter-2 -3.8.
For N#Cc1cn(CC(=O)NCC2CCCO2)c2ccccc12 (stereo unspecified) the results were Mtb UGM inh -1.2, Mtb FBA inh -1.8, RecA splice inh -2.5, Mtb betalactam 3.3, GDH-TPI counter-1 1.2 and Rv3671c inh 1.3.

Compound activity deposited in PubChem by several laboratories.
